The results in this text go back to PubChem BioAssay (Tox21).

Test [1] is described as follows: qHTS assay to identify small molecule agonists of the hypoxia (HIF-1) signaling pathway - cell viability counter screen (AID 1224844; calls by dose curve; note: nearly all actives have a fitted effect of over 50% in size; note: potency is the fitted concentration of half-maximal effect). In a few lines:
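Cytotoxicity was measured in parallel with the HRE-driven beta-lactamase readout: after 17 hrs of compound exposure at 37C, HRE-bla ME-180 cells received CellTiter-Glo and luminescence was recorded 30 min later.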
A general note: Quantitative high-throughput screening tests each substance at several concentrations.

Test [2] is described as follows: qHTS assay to identify small molecule agonists of H2AX (AID 1224845; active = well fitted activation curve with a large enough effect in the signal ratio in the repeat runs, not every such curve was filed as active; the % refers to the signal ratio; note: potency is the fitted concentration of half-maximal effect). Summed up: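 Phospho-H2AX Ser139 measured by HTRF (ex 320 nm; em 665 and 620 nm) after 24 hr antibody incubation. Compounds, 15 concentrations, 0.76% DMSO, were applied to CHO-K1 cells for 3hr at 37C before lysis.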
Test [3] in a line: qHTS assay to identify small molecule agonists of H2AX - cell viability counter screen (AID 1224847; calls by dose curve; note: nearly all actives have a fitted effect of over 30% in size; note: potency is the fitted concentration of half-maximal effect). In a few lines: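 Quantitative HTS viability measurement: CHO-K1 wild-type cells in serum (10% FBS) medium, short 3 hr drug exposure at 37C with 0.76% DMSO, CellTiter-Glo luminescent detection.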
Test [4] can be described thus: qHTS assay to identify small molecule agonists of the estrogen related receptor (ERR) signaling pathway from Tox21 library (AID 1224849; calls by dose curve; note: nearly all actives have a fitted effect of over 15% in size). The settings on record: ERR reporter cell line, ONE-Glo luciferase, 18 h; at 92.4 µM (top of the series) unless noted. In a few lines: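 Cells carrying the ERR reporter were plated and allowed to settle for 6 h, exposed to library compounds for 18 h at 37 C, then lysed with ONE-Glo and luminescence measured.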

Test [5] is described as follows: qHTS RealTime-Glo MT Cell Viability Assay in HepG2 cells - 24 hour (AID 1224867). Note: nearly all actives have a fitted effect of over 50% in size. Note: potency is the fitted concentration of half-maximal effect. In a few lines:
(§1)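 Real-time, nonlytic viability: 600 HepG2 cells/well mixed with NanoLuc enzyme plus prosubstrate; 5 h settle, compound (DMSO) added by pintool; luminescence monitored over 40 h at 37 C.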

Test [6] is described as follows: qHTS RealTime-Glo MT Cell Viability Assay in HEK293 cells - 32 hour (AID 1224868). Note: nearly all actives have a fitted effect of over 50% in size. Note: potency is the fitted concentration of half-maximal effect. In a few lines: (§2)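 Cells + reagent dispensed (600 cells/well, HEK293) → 5 h at 37 C/5% CO2 → 23 nL compound in DMSO pinned → 40 h at 37 C → luminescence read at 0, 8, 16, 24, 32, 40 h.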
Test [7] in a line: A CellTox Green Cytotoxicity Assay to monitor cytotoxicity in HEK293 cells - 0 hour (AID 1224869). Note: nearly all actives have a fitted effect of over 50% in size. Summed up: (§3)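 Cells (HEK293, 600/well) and dye reagent are dispensed together. After 5 h at 37 C, 23 nL compound is pinned in. Plates stay at 37 C for 40 h with fluorescence read at 0h, 8h, 16h, 24h, 32h and 40h.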
Test [8] can be described thus: A CellTox Green Cytotoxicity Assay to monitor cytotoxicity in HEK293 cells - 40 hour (AID 1224871). Note: nearly all actives have a fitted effect of over 45% in size. Note: potency is the fitted concentration of half-maximal effect. Summed up:
as §3

Test [9] can be described thus: qHTS RealTime-Glo MT Cell Viability Assay in HepG2 cells - 8 hour (AID 1224873). Note: nearly all actives have a fitted effect of over 55% in size. Note: potency is the fitted concentration of half-maximal effect. Summed up:
(§4)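 Real-time viability: cells seeded at 600 per well together with NanoLuc and cell-permeant prosubstrate, compounds added after 5 h incubation. Luminescence tracked at 0, 8, 16, 24, 32 and 40 h of exposure.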

Test [10] in a line: qHTS RealTime-Glo MT Cell Viability Assay in HEK293 cells - 40 hour (AID 1224874). Note: nearly all actives have a fitted effect of over 50% in size. Note: potency is the fitted concentration of half-maximal effect. The conditions noted are these: RealTime-Glo luminescence; max response: stronger effect = lower value. In a few lines:
(§5)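 Real-time viability in HEK293: signal arises when living cells convert a prosubstrate for NanoLuc in the medium, so luminescence tracks viable cell number. Compound (23 nL, DMSO) added 5 h post-seeding; kinetic reads at 0–40 h, 37 C.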

Test [11] in a line: A CellTox Green Cytotoxicity Assay to monitor cytotoxicity in HepG2 cells - 16 hour (AID 1224876). Note: nearly all actives have a fitted effect of over 45% in size. Note: potency is the fitted concentration of half-maximal effect. Summed up:
(§6)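 Cells and non-lytic dye reagent are dispensed together (600 HepG2 cells/well) and incubated 5 h before DMSO compound transfer. Kinetic fluorescence is then recorded in the same wells during 40 h at 37 C.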

Test [12] in a line: qHTS RealTime-Glo MT Cell Viability Assay in HepG2 cells - 32 hour (AID 1224877). Note: nearly all actives have a fitted effect of over 55% in size. Note: potency is the fitted concentration of half-maximal effect. Summed up: as §1
Test [13] is described as follows: A CellTox Green Cytotoxicity Assay to monitor cytotoxicity in HepG2 cells - 24 hour (AID 1224878). Note: nearly all actives have a fitted effect of over 45% in size. Note: potency is the fitted concentration of half-maximal effect. Summed up: as §6
Test [14] in a line: A CellTox Green Cytotoxicity Assay to monitor cytotoxicity in HepG2 cells - 40 hour (AID 1224879). Note: nearly all actives have a fitted effect of over 40% in size. Note: potency is the fitted concentration of half-maximal effect. In a few lines:
as §6

Test [15] in a line: qHTS RealTime-Glo MT Cell Viability Assay in HEK293 cells - 0 hour (AID 1224880). Note: top concentration of the series differs between compounds; nearly all actives have a fitted effect of over 45% in size. In a few lines: as §5
Test [16] is described as follows: qHTS RealTime-Glo MT Cell Viability Assay in HepG2 cells - 40 hour (AID 1224870). Note: nearly all actives have a fitted effect of over 50% in size. Note: potency is the fitted concentration of half-maximal effect. Summed up:
as §4

A short description of test [17]: A CellTox Green Cytotoxicity Assay to monitor cytotoxicity in HEK293 cells - 24 hour (AID 1224875). Note: nearly all actives have a fitted effect of over 45% in size. Note: potency is the fitted concentration of half-maximal effect. Summed up:
as §3

A short description of test [18]: qHTS assay to identify small molecule agonists of the hypoxia (HIF-1) signaling pathway (AID 1224846; active = well fitted activation curve with a large enough effect in the signal ratio in the repeat runs, not every such curve was filed as active; the % refers to the signal ratio). Summed up: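 Compounds from the Tox21 10K library, dissolved in DMSO, are tested for induction of a hypoxia response element–controlled beta-lactamase reporter in ME-180 cells. Exposure lasts 17 hrs at 37C after a 5 hr settling period, followed by CCF4-AM FRET substrate.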

The nature of test [19]: qHTS RealTime-Glo MT Cell Viability Assay in HEK293 cells - 16 hour (AID 1224872). Note: nearly all actives have a fitted effect of over 50% in size. Note: potency is the fitted concentration of half-maximal effect. Summed up:
as §2

A short description of test [20]: qHTS assay to identify small molecule antagonists of the estrogen related receptor (ERR) signaling pathway from Tox21 library (AID 1224848). Note: nearly all actives have a fitted effect of over 50% in size. In a few lines: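 ERR cell line, 2,000 cells/well. 6 h settle, then compound (DMSO) added; 18 h at 37 C; ONE-Glo luminescence after 30 min RT.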

Values joined by “and” are separate entries in the source; they are usually repeats but may differ in a detail not shown here. Identical values can stand only once. Records with an inconclusive call do not appear. Some structures have more than one record in an assay (separate samples or runs), and their calls can disagree. Active and inactive are the calls of the source. Unless noted, calls come from the whole dose curve; as a rule, active = well fitted curve in the direction sought with a large enough effect in the repeat runs; inconclusive = weak or mixed curves; inactive = no such curve, though single readings can be large; an effect the other way counts as inactive or inconclusive.
% is set by controls: 0 for no effect and ±100 for the full control effect.

For the compound `CCCCCCCCCCCCCCn1cc[n+](C)c1`, the Potency in test [1] was 24.6 µM (active) and 43.2 µM (active) and inactive; in test [3] it was 12.7 µM (active) and 22.3 µM (active); in [5], 24.6 µM (active) and 48.5 µM (active) and inactive; in test [6], 8.72 µM (active) and 4.32 µM (active); in [8], 39 µM (active) and 38.5 µM (active) and inactive; in [9], 49.1 µM (active) and inactive. Further, the Potency in test [10] was 2.76 µM (active) and 1.93 µM (active); in test [11], 34.7 µM (active) and 43.2 µM (active) and inactive; in test [12], 21.9 µM (active) and 38.5 µM (active) and inactive; in [13] it was 24.6 µM (active) and 38.5 µM (active) and inactive; in test [14], 19.5 µM (active) and 21.6 µM (active) and inactive. Moreover, the Potency result in test [2], in test [7] and in test [15] was “inactive” in each case. Besides, the activity change, positive = activation in [4] was -74.5% (inactive) and -73.1% (inactive) and -26.1% (inactive).
Turning to `O=S1OCC2C(CO1)C1(Cl)C(Cl)=C(Cl)C2(Cl)C1(Cl)Cl` (configuration not stated), the Potency in [1] is 48.9 µM (active); in [2] it was 89.9 µM (active) and 101 µM (active); in [3], 101 µM (active) and 89.7 µM (active); in test [5], 54.9 µM (active); in [6], 21.9 µM (active) and 38.9 µM (active); in test [8], 49 µM (active) and 54.9 µM (active). The Potency in [9] is 48.9 µM (active); in test [10], 21.9 µM (active) and 38.9 µM (active); in test [17], 55 µM (active) and 54.9 µM (active); in [11], 48.9 µM (active); in [12], “inactive and 54.9 µM (active)”; in [14], 54.9 µM (active). Moreover, the Potency entry in test [7], in test [16] and in test [15] was “inactive” throughout.
Turning to `CN1[C@@H]2CC[C@H]1CC(O)C2` (some centres not stated), the Potency result in test [1], in test [2], in [3], in test [5], in test [6] and in test [7] was “inactive” throughout. In addition, the Potency result in test [16], in [8], in test [9], in test [17], in [11] and in test [12] was “inactive” throughout. The Potency entry in test [13], in test [14] and in test [15] was “inactive” each time. Besides, in [10], the max response is 15.4% (inactive).
`O=C(NC(=O)c1c(F)cccc1F)Nc1ccc(Oc2ccc(C(F)(F)F)cc2Cl)cc1F`: the Potency entry in test [1], in test [2], in [18], in test [5], in test [7] and in test [16] was “inactive” each time. The Potency entry in [8], in [9], in test [17], in test [11], in [12] and in [13] was “inactive” each time. The Potency entry in test [14] and in [15] was “inactive” throughout. The Potency was 43.6 µM (active) in [6] and 24.5 µM (active) in [19].
`CC1(C)C(C=C(Cl)Cl)C1C(=O)OC(C#N)c1ccc(F)c(Oc2ccccc2)c1` (configuration not stated): the Potency result in test [1], in [2], in [3], in test [5], in test [6] and in test [7] was “inactive” each time. Moreover, the Potency entry in test [16], in test [8], in [17], in test [11], in test [12] and in test [13] was “inactive” throughout. Moreover, the Potency entry in test [14] and in test [15] was “inactive” throughout. In addition, the activity change, positive = activation in test [4] was -26.4% (inactive). For the same compound, the max response in [10] was -18.6% (inactive).
As to `Brc1ccc(Oc2ccc(Br)cc2Br)c(Br)c1`, the Potency result in test [1], in test [2], in test [20], in [5], in test [7] and in test [16] was “inactive” throughout. The Potency entry in test [8], in [9], in [17], in [11], in test [12] and in test [13] was “inactive” each time. Moreover, the Potency entry in test [14] and in test [15] was “inactive” each time. For the same compound, the Potency in test [3] was 113 µM (active); in test [6] it was 49 µM (active); in [10] it was 49 µM (active). Further, the activity change, positive = activation in test [4] is 13% (inactive).
As to `C[N+]1(C)[C@@H]2CC[C@H]1CC(OC(=O)C(CO)c1ccccc1)C2` (some centres not stated), the Potency result in test [1], in test [2], in test [3], in test [5], in [6] and in [7] was “inactive” in each case. Also, the Potency entry in test [8], in test [19], in [9], in test [17], in test [11] and in test [13] was “inactive” in each case. Besides, the Potency entry in test [14] and in test [15] was “inactive” in each case. Also, the Potency in [16] was 23.9 µM (active). Moreover, the max response in test [10] is 8.28% (inactive).
